Bioassay records: PubChem BioAssay, Broad Institute
miR122 inh – miR-122 inhibition in Huh7 cells; Huh7 miR-122 Renilla luciferase sensor, 48 h; neutral wells = 0, positive control = 100; activation (reporter increase), % at 12.5 µM; 340,000 compounds, 0.3% hits; AID 602342;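 active = mean replicate activation score at least 90 and every replicate individually at or above 90; inconclusive = only one of the two criteria met; inactive = neither criterion met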;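 note: higher luciferase means less miR-122 activity so hits act as miR-122 inhibitors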
DYRK1A inh – Dyrk1A (rat) kinase inhibition; ADP-Glo luminescence, NFATc1 peptide; inhibition, % at 12.5 µM; 310,000 compounds, 0.43% hits; AID 504441;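 note: plate controls were vehicle with enzyme for no effect and no enzyme for full effect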
INS-1E GSIS act – primary screen for activators of insulin secretion dependent on glucose, INS-1E cells, GLuc reporter luminescence. activation, % at 16.6 µM. 370,000 compounds, 0.61% hits. INS-1E GLuc reporter insulin secretion, 2-3 h;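 active = lowest replicate activation of at least 40%, so every replicate reaches that level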;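 note: 0% = median of neutral control wells and 100% = median of IBMX positive control wells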
Wnt act – activators of Wnt/beta-catenin signaling. activation, % at 9.35 µM. Wnt/beta-catenin reporter cell assay, activator, plate reader. 300,000 compounds, 1.2% hits. AID 743398; in the data active = activation above about 30%, passing the limit was not always enough; inconclusive = no clear call, values can overlap the other calls;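 note: 0% = neutral control wells and 100% = positive control wells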
MITF TRPM1 HTS – MITF TRPM1 promoter activation in melanoma cells. SK-MEL-5 TRPM1-promoter luciferase, 24 h; % of positive control, neutral wells = 0. activation, % at 12.5 µM. 300,000 compounds, 0.75% hits. AID 588334;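 active = mean activation of at least 80% with every replicate also reaching 80%; inconclusive = mean reaches 80% but some replicate falls short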;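 note: 0% = neutral control wells and 100% = parthenolide positive control wells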
NSD2 inh – inhibitors of human histone methyltransferase NSD2 | 310,000 compounds, 0.54% hits | NSD2 peptide methylation, AlphaScreen, 120 min | inhibition, % at 12.5 µM | O96028
An asterisk follows results filed as active; ? = inconclusive; / = not tested or not shown; [ ] = dose if it differs, or a comment. A selection: hits, their analogues and other compounds. The true share with any hit is near 2.4%. Cut-off read from the data, not from the text of the source, unless noted: active = inhibition above about 50%; inactive = the rest.

SMILES	miR122 inh	DYRK1A inh	INS-1E GSIS act	Wnt act	MITF TRPM1 HTS	NSD2 inh
CCCOc1ncnc2c1[nH]c1ccc(OC)cc12	/	-1	-6	52*	/	-2
CC(C)NC(=O)N1C[C@H]2[C@@H](c3ccccc31)[C@H](CO)N2C(=O)c1ccccc1	-28[16.7 µM]	/	1	/	/	/
C[C@H](CO)N1C[C@H](C)[C@H](CN(C)Cc2ccc(C(=O)Nc3ccccc3N)cc2)Oc2ccc(NC(=O)Nc3ccc(F)cc3)cc2CC1=O	267*[16.7 µM]	/	13	/	/	/
CCC(C)c1ccc(NC(=O)NCc2cccnc2)cc1 (stereo not drawn)	11	6	-11	3	5	1
O=C(C1CC1)N1CCCCN2[C@H](CO)[C@H](c3ccc(-c4cccc(F)c4)cc3)[C@@H]2C1	-28[16.7 µM]	/	-22	/	/	/
Cc1cccc(-c2nnc(NC(=O)c3ccco3)s2)c1	88	-2	-4	0	27	-1
COc1ccc2c(c1OC)C(=O)OC2C1c2c(cc3c(c2OC)OCO3)CCN1C (stereo not drawn)	10	7	15	0	3	/
NC1=NC(=O)/C(=C/C=C/c2cccs2)S1	/	3	9	36*	38	0
COc1ccc(NC(=S)Nc2ccc(N)c([N+](=O)[O-])c2)cc1	-1	13	/	45*	19	21
COc1cc(/C=C2\SC(=S)N(C(C(=O)O)c3ccccc3)C2=O)ccc1O (stereo not drawn)	0	15	-12	2	6	14
COc1ccc(C(=O)Nc2ccc3ccccc3n2)cc1OC	-8	19	16	22	53	-1
COc1ccc(NC(=S)Nc2ccc3snnc3c2)cc1	10	20	-16	4	51	7
CCN(CC)S(=O)(=O)c1ccc(C(=O)OCC(=O)Nc2ccc(-c3nc4ccc(C)cc4s3)cc2)cc1	3	0	9	-4	3	2
COc1cccc(C(=O)Nc2nnc(-c3ccccc3)s2)c1	2	1	14	36*	?	-2
CN(C)CC(=O)Nc1ccc2c(c1)[C@H]1C[C@H](CC(=O)N(C)C)O[C@@H](CO)[C@H]1O2	/	/	8	/	/	/
CC(=O)c1ccc(Nc2ccc(-c3ccccc3F)nn2)cc1	9	/	2	31*	73	/
COc1ccc(-c2ccc([C@H]3[C@@H](CO)N4C(=O)CN(C(=O)C5CCCC5)C[C@H]34)cc2)cc1	/	/	-7	/	/	/
O=C(N[C@@H]1CC[C@H](CCNC(=O)C2CCC2)O[C@@H]1CO)c1ccncc1	/	/	7	/	/	/
C[C@H]1CN([C@@H](C)CO)S(=O)(=O)c2ccc(-c3ccncc3)cc2O[C@H]1CN(C)S(=O)(=O)c1ccccc1F	-19[16.7 µM]	/	-15	/	/	/
O=C1CSC(c2ccccn2)N1c1ccccc1 (stereo not drawn)	-1	5	16	0	6	32
C=CCN(CC=C)S(=O)(=O)c1ccc2nc(NC(=O)C(C)C)sc2c1	122*	12	/	-1	/	0
CCC(=O)Nc1ccc2c(c1)C(=O)c1ccccc1C2=O	5	13	8	/	12	-3
Cc1cccc(OCC(=O)Nc2nccs2)c1C	/	-4	-5	37*	37	-4
O=C(Nc1ccc([N+](=O)[O-])cc1)N1CCCCCC1	/	3	-1	0	21	0
CC(C)(C)c1ccc(SCCc2ccccn2)cc1	/	/	1	61*	102*	-1
SMILES	miR122 inh	DYRK1A inh	INS-1E GSIS act	Wnt act	MITF TRPM1 HTS	NSD2 inh
Fc1ccc(-c2csc3nnc(SCc4cccnc4)n23)cc1	-7	0	56*	-1	-9	19
Cc1ccsc1-c1nc(-c2ccccc2)c(-c2ccccc2)[nH]1	-3	4	/	53*	/	2
O=C(Nc1ccccn1)C(=O)Nc1ccccn1	/	/	0	39*	70	-5
Cc1ccc(OCC(=O)Nc2cc(C(C)(C)C)on2)cc1C	-3	-1	-38	9	27	-2
CCOc1ccc(-c2nnn(CC(=O)Nc3cccc(OC)c3)n2)cc1OCC	0	4	18	33*	-9	1
CCCOc1ccc(C(=O)CCNc2cccc(Cl)c2)cc1	3	-2	-4	-3	20	-5
COc1cccc(NC(=S)Nc2ccc(F)cc2)c1	5	-2	/	41*	-1	-2
O=C(Nc1ccccc1)c1ccc(C(=O)Nc2ccccc2)nc1	-5	1	4	44*	55	1
OCCOCCN1CCN(C2=Nc3ccccc3Sc3ccccc32)CC1	8	18	-8	1	-1	/
N/C(=N\OC(=O)COc1ccccc1)c1cccnc1	/	-1	1	29	104*	-2
COc1ccc(C(=O)Oc2ccc(/C=N/NC(=O)Cc3ccc([N+](=O)[O-])cc3)cc2)cc1	/	-6	46*	-4	-4	1
S=C(NCc1ccccc1)Nc1cccc2cnccc12	5	-2	-27	0	-9	0
COc1ccc(N=Cc2nc(-c3ccco3)oc2O)cc1	-1	4	/	/	99*	1
Cc1ccc(C)c(NC(=O)CSc2nnc(CSc3nc(C)cc(C)n3)n2Cc2ccco2)c1	119*	3	/	-4	0	12
CN(C)c1ccc(NC(=S)N2CCN(c3ncc(C(F)(F)F)cc3Cl)CC2)cc1	/	-4	-1	52*	2	-1
COc1cccc(C(=O)Nc2ccc(C(=O)c3ccccc3)cc2)c1	4	/	-19	6	/	-2
O=C(CCNc1ccccc1)c1ccc2c(c1)OCO2	4	-2	/	48*	/	-4
Cc1ccc2sc(-c3ccc(NC(=O)c4cc(-n5cnnc5)ccc4Cl)cc3)nc2c1	-5	5	119*	/	35	-1
COc1cc(/C=N/n2c(-c3n[nH]c4c3CCC4)n[nH]c2=S)ccc1O	/	-5	37	-1	2	/
O=C(c1ccc(F)cc1)n1ccc(-c2cnc(-c3ccccc3)s2)n1	0	/	27	/	67	-2
COCCOc1ccc(C(F)(F)F)cc1NC(=O)c1ccccc1F	/	0	50*	1	7	-2
COc1cccc(CNC(=O)[C@H]2[C@H](CO)[C@H]3Cn4c(ccc(-c5cccnc5)c4=O)[C@@H]2N3C(C)=O)c1	-2[16.7 µM]	/	2	/	/	/
CCOC(=O)NC(=O)COC(=O)CNC(=O)c1ccc(OCC)c(OCC)c1	/	-5	46*	0	-2	7
CCOC(=O)c1ccc(-c2ccc(C=O)o2)cc1	/	20	/	53*	58	35
CCOc1ccccc1N(CC(=O)Nc1cccnc1)S(=O)(=O)c1ccc(C)cc1	128*	/	-3	0	2	2
O=C(Nc1ccc2ccccc2c1)c1cccc2ccccc12	0	0	71*	-3	32	2
CCC(=O)Nc1ccc(Cl)c(NC(=S)NC(=O)COc2ccccc2)c1	/	1	-5	1	-4	3
Cc1ccc(C(=O)OCC(=O)NCC2CCCO2)c(C)c1 (stereo not drawn)	/	4	1	0	9	0
